Source: PubChem BioAssay
For part of these data: Measured potencies and affinities stand elsewhere. Activity calls are given as the source filed them.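 The calls were made as follows, unless noted: active = calcium signal rise above buffer-control mean plus 5 SD in both duplicates, and also a hit in the primary screen; inactive = the rest.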

Columns and labels:
[1] = system: TRPC4 beta (transient receptor potential cation channel C4), mouse; experiment: activators of mouse TRPC4 channel, confirmation, cell-based, Fluo4 calcium, HEK293 TRPC4beta/mu-opioid, duplicates, 10 µM (AID 2426;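 active = fluorescence ratio normalized to control raised more than 50% in primary screen plus both repeat runs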); conditions: Fluo4 calcium fluorescence, at 10 µM; hits give high values
[2] = system: transient receptor potential cation channel C4 beta (TRPC4), mouse; experiment: activators of mouse TRPC4 channel, confirmation, cell-based, second round, Fluo4, HEK293 TRPC4beta/mu-opioid, 1 µM (AID 2461;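 active = primary screen active and over 50% activation in each of two duplicate runs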); conditions: Fluo4 calcium fluorescence, at 1 µM; hits give high values
[3] = system: TRPC4 (transient receptor potential cation channel C4 beta), mouse; experiment: positive allosteric modulators of mouse TRPC4, confirmation, cell-based, second round, Fluo-4, HEK293 TRPC4beta/mu-opioid, 1 µM (AID 2554;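 active = primary screen hit whose fluorescence ratio, in both repeats, exceeds the weak agonist control mean by 3 SD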); conditions: DAMGO EC20, Fluo-4 calcium flux, at 1 µM; hits give high values
[4] = system: TRPC4 beta (transient receptor potential cation channel C4), mouse; experiment: positive allosteric modulators of mouse TRPC4, confirmation, cell-based, Fluo-4, HEK293 TRPC4beta/mu-opioid (AID 2555;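 active = primary screen hit whose calcium fluorescence ratio, in both repeats, exceeds the weak agonist control mean by 3 SD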); conditions: DAMGO EC20, Fluo-4 calcium flux, at 10 µM; hits give high values
[5] = target: Short transient receptor potential channel 4 (Mus musculus) (UniProt Q9QUQ5); experiment: inhibitors of mouse TRPC4 channel, confirmation, cell-based, Fluo4, HEK293 TRPC4beta/mu-opioid (AID 2636;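 active = calcium signal cut by more than 3 SD below the full-agonist control yet still positive, in both repeats and the earlier primary screen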); conditions: DAMGO, Fluo4 calcium flux, at 10 µM; hits give high values
Short transient receptor potential channel 4 (Mus musculus), sequence (Q9QUQ5 whole entry, looked up): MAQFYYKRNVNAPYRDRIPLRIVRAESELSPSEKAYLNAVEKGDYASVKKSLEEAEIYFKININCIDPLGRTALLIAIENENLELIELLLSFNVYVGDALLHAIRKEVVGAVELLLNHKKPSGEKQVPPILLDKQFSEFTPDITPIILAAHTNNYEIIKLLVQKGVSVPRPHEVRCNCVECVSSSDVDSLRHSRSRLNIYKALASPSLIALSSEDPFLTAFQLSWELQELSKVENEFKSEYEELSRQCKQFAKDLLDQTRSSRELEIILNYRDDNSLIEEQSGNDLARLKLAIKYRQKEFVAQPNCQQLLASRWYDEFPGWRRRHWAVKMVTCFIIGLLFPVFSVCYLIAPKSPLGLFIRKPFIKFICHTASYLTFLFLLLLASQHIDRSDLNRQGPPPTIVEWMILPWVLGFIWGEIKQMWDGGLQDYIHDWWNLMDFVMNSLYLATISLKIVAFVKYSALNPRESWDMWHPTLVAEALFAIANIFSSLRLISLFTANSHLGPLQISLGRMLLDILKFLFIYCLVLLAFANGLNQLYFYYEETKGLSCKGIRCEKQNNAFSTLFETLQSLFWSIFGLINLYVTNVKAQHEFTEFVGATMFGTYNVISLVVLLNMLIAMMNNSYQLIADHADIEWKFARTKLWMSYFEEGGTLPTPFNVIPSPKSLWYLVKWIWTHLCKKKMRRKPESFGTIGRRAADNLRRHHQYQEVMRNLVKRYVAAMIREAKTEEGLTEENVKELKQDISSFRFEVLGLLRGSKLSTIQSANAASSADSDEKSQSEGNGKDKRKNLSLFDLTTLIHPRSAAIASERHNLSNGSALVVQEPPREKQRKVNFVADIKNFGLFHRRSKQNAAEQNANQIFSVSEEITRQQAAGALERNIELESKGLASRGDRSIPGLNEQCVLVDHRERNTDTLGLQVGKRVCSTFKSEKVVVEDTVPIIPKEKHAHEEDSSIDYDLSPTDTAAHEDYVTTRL

[6] = target: Short transient receptor potential channel 4 (Mus musculus) (UniProt Q9QUQ5); experiment: inhibitors of mouse TRPC4 channel, confirmation, cell-based, second round, Fluo4, HEK293 TRPC4beta/mu-opioid, 1 µM (AID 2637;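 active = calcium signal ratio cut to more than 3 SD under the fully stimulated control mean yet still positive, in both repeats and the primary screen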;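 as to inhibition: percent of integrated ratio relative to wells lacking test compound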); conditions: Fluo4 calcium flux, DAMGO, at 1 µM; hits give high values
[7] = target: Short transient receptor potential channel 4 (Mus musculus) (UniProt Q9QUQ5); experiment: mouse TRPC4 channel activators, dose response, cell-based, HEK293 TRPC4/mu-opioid, Fluo-4 calcium (AID 434937;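 active = primary screen activator hit with a dose response curve and TRPC4 channel activation at any tested dose; inactive = no activation, no dose response, or not a primary hit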)
[8] = target: Short transient receptor potential channel 4 (Mus musculus) (UniProt Q9QUQ5); experiment: TRPC4 positive allosteric modulators, dose response, cell-based, HEK293 TRPC4/mu-opioid, Fluo-4 calcium, EC20 DAMGO (AID 434941;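 active = earlier screen potentiator hit that boosts the TRPC4 ion channel at some dose, with a dose response; inactive = no potentiation, no dose response, or not a prior hit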;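 also: calcium entry triggered by an EC20 dose of DAMGO at the co-expressed mu-opioid receptor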)
[9] = target: Short transient receptor potential channel 6 (Mus musculus) (UniProt Q61143); experiment: inhibition of mouse TRPC6 channel, confirmation, selectivity assay for TRPC4 inhibitor project, cell-based, HEK293, membrane potential dye, duplicate (AID 434948;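 active = active in primary screen and both duplicates, each dropping signal beyond three positive-control SD with fluorescence still positive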); conditions: HEK293 TRPC6, membrane potential dye fluorescence, at 10 µM, stimulated with maximal-effect acetylcholine; hits give high values
Short transient receptor potential channel 6 (Mus musculus), sequence (Q61143 whole entry, looked up): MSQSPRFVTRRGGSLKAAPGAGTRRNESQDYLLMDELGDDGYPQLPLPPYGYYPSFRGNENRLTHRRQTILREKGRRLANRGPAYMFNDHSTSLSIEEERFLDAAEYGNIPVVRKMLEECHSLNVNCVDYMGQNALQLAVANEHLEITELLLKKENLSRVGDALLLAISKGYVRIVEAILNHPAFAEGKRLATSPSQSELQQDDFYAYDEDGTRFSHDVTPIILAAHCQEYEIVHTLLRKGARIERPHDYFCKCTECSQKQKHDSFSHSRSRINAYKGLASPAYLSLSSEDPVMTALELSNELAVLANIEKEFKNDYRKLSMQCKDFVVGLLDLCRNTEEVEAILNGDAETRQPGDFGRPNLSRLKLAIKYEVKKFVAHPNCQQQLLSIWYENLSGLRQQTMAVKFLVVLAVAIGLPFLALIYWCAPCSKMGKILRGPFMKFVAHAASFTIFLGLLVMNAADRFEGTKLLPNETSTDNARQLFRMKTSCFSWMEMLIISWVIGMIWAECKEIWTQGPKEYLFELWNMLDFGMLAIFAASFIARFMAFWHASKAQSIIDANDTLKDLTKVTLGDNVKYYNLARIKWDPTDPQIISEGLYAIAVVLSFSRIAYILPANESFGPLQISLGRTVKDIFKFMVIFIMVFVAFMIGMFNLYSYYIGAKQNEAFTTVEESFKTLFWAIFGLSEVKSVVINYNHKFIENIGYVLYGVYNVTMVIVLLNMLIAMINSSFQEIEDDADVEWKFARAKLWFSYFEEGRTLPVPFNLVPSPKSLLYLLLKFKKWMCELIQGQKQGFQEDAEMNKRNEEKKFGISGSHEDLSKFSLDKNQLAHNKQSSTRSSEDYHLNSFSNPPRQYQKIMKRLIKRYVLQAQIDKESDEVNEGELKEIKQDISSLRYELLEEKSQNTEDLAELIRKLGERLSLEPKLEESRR

[10] = target: Short transient receptor potential channel 6 (Mus musculus) (UniProt Q61143); experiment: activation of mouse TRPC6 channel, confirmation, selectivity assay for TRPC4 activator project, cell-based, HEK293, membrane potential dye, duplicate (AID 434950;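 active = membrane potential signal rise above negative control mean plus 3 SD in both duplicates, also active in the earlier TRPC4 screen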); conditions: HEK293 TRPC6, membrane potential fluorescence, at 10 µM; hits give high values
[11] = target: Short transient receptor potential channel 6 (Mus musculus) (UniProt Q61143); experiment: TRPC6 potentiation by TRPC4 potentiator hits, confirmation, selectivity assay for TRPC4 potentiator project, HEK293 cells, membrane potential dye, duplicate (AID 434952;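 active = compound raising the membrane signal above positive-control mean plus 3 SD in both repeats, and a primary screen hit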); conditions: HEK293 TRPC6, membrane potential dye fluorescence, at 10 µM, maximal acetylcholine added after compound; hits give high values
[12] = target: Short transient receptor potential channel 4 (Mus musculus) (UniProt Q9QUQ5); experiment: calcium flux activators in TRPC4/5HT1a cells, counter-screen for TRPC4 activator project, cell-based, second counter screen, HEK293 TRPC4/5HT1a, Fluo-4 (AID 434977); conditions: Fluo-4 calcium flux, at 10 µM; hits give high values
[13] = calcium flux inhibitors in TRPC4/5HT1a cells, confirmation, counter-screen for TRPC4 inhibitor project, cell-based, second counter screen, HEK293 TRPC4/5HT1a, Fluo-4 (AID 434978;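 active = primary screen active whose calcium signal fell more than 3 SD beyond the full-serotonin control mean in both duplicate plates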;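 as to outcome: serotonin given first at submaximal then at maximal dose after compound preincubation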); conditions: Fluo-4 calcium flux, at 10 µM, serotonin added to trigger calcium flux; hits give high values
[14] = system: TRPC4 (mouse), co-expressed with 5HT1a in HEK293; experiment: calcium flux potentiators in TRPC4/5HT1a cells, confirmation, counter-screen for TRPC4 potentiator project, cell-based, second counter screen, HEK293 TRPC4/5HT1a, Fluo-4 (AID 434979;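 active = signal rise over 3 SD above mean of control wells given weak agonist, in both repeats and first screen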); conditions: Fluo-4 calcium flux, at 10 µM, serotonin added at its EC20 dose; hits give high values
[15] = calcium flux activation in mu-opioid HEK293 cells, confirmation, counter-screen for TRPC4 activator project, cell-based, HEK293 mu-opioid receptor line (AID 449723;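 active = hit in primary screen, with calcium signal over 5 SD above buffer well mean in both duplicates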;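 also: counter screen cells carry the mu-opioid receptor alone and lack TRPC4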); conditions: Fluo-4 calcium fluorescence, at 10 µM; hits give high values
[16] = calcium flux enhancement in mu-opioid HEK293 cells, confirmation, counter-screen for TRPC4 allosteric potentiator project, cell-based, HEK293 mu-opioid receptor line (AID 449724;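 active = calcium signal rise more than 3 SD above the low-dose agonist control mean, in both duplicate plates and the primary screen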); conditions: Fluo-4 calcium flux, at 10 µM, compound added before EC20 DAMGO stimulus; hits give high values

COc1ccc(SC[C@H](Cc2ccccc2)N2CCN(C)CCC2=O)cc1
inactive: outcome [1] | outcome [2] | outcome [3] | outcome [4] | outcome [7] | outcome [8] | outcome [9] | outcome [10] | outcome [11] | outcome [12] | outcome [13] | outcome [14] | outcome [15] | outcome [16]
active: inhibition [5] 95% | inhibition [6] 40%

NS(=O)(=O)c1ccc(CCNCc2ccccc2OCc2ccc(Cl)cc2)cc1
active: inhibition [5] 87% | inhibition [6] 54% | inhibition [13] 31.3%
inactive: outcome [1] | outcome [2] | outcome [3] | outcome [4] | outcome [7] | outcome [8] | outcome [9] | outcome [10] | outcome [11] | outcome [12] | outcome [14] | outcome [15] | outcome [16]

CCCn1c(NC(=O)c2cccc(S(=O)(=O)N3CCCC3)c2)nc2ccccc21
inactive: outcome [1] | outcome [2] | outcome [6] | outcome [7] | outcome [8] | outcome [9] | outcome [10] | outcome [11] | outcome [12] | outcome [13] | outcome [15] | outcome [16]
active: potentiation [3] 11% | potentiation [4] 64% | inhibition [5] 87% | potentiation [14] 24.4%

Cn1cc(CN2CCCCC2CO)c(-c2ccc(Oc3ccccc3)cc2)n1 (stereo not given)
inactive: outcome [1] | outcome [2] | outcome [3] | outcome [4] | outcome [7] | outcome [8] | outcome [9] | outcome [10] | outcome [11] | outcome [12] | outcome [14] | outcome [15] | outcome [16]
active: inhibition [5] 86% | inhibition [6] 41% | inhibition [13] 39.6%

CC(COc1ccccc1)N1CCC(CO)(Cc2ccccc2)CC1 (stereo not given)
inactive: outcome [1] | outcome [2] | outcome [3] | outcome [4] | outcome [6] | outcome [7] | outcome [8] | outcome [9] | outcome [10] | outcome [11] | outcome [12] | outcome [14] | outcome [15] | outcome [16]
active: inhibition [5] 96% | inhibition [13] 22.9%

Cc1ccccc1C(=O)NC1CC2CCC(C1)N2Cc1ccccc1 (stereo not given)
inactive: outcome [1] | outcome [2] | outcome [3] | outcome [4] | outcome [7] | outcome [8] | outcome [9] | outcome [10] | outcome [11] | outcome [12] | outcome [14] | outcome [15] | outcome [16]
active: inhibition [5] 68% | inhibition [6] 47% | inhibition [13] 43.3%

NC(=O)c1nsc(C(=O)N(Cc2ccccc2F)C(C(=O)NCC2CCCO2)c2ccc(F)cc2)c1N (stereo not given)
inactive: outcome [1] | outcome [2] | outcome [3] | outcome [4] | outcome [7] | outcome [8] | outcome [9] | outcome [10] | outcome [11] | outcome [12] | outcome [14] | outcome [15] | outcome [16]
active: inhibition [5] 93% | inhibition [6] 50% | inhibition [13] 26.4%

N=c1c2c(n(Cc3ccc(Cl)cc3)c3c1CCC3)CCC2
inactive: outcome [1] | outcome [2] | outcome [3] | outcome [4] | outcome [7] | outcome [8] | outcome [10] | outcome [11] | outcome [12] | outcome [14] | outcome [15] | outcome [16]
active: inhibition [5] 96% | inhibition [6] 50% | inhibition [9] 34.5% | inhibition [13] 10.6%

COc1cc(C(F)(F)F)nc2c(Br)c(C(C)(C)C)nn12
inactive: outcome [1] | outcome [2] | outcome [3] | outcome [4] | outcome [7] | outcome [8] | outcome [9] | outcome [10] | outcome [11] | outcome [12] | outcome [14] | outcome [15] | outcome [16]
active: inhibition [5] 92% | inhibition [6] 65% | inhibition [13] 35.3%

CN(C)C(CNC(=O)c1ccccc1OCc1ccc(Cl)cc1)c1ccco1 (stereo not given)
inactive: outcome [1] | outcome [2] | outcome [3] | outcome [4] | outcome [7] | outcome [8] | outcome [9] | outcome [10] | outcome [11] | outcome [12] | outcome [14] | outcome [15] | outcome [16]
active: inhibition [5] 84% | inhibition [6] 62% | inhibition [13] 23%

O=c1oc2ccccc2c(Nc2ccccc2)c1CN1CCCCC1
inactive: outcome [1] | outcome [2] | outcome [3] | outcome [4] | outcome [7] | outcome [8] | outcome [9] | outcome [10] | outcome [11] | outcome [12] | outcome [13] | outcome [14] | outcome [15] | outcome [16]
active: inhibition [5] 84% | inhibition [6] 46%

S=C(Nc1ccccc1)Nc1cc(Cl)ccc1Oc1ccccc1
active: inhibition [5] 78% | inhibition [13] 40.2%
inactive: outcome [1] | outcome [2] | outcome [3] | outcome [4] | outcome [6] | outcome [7] | outcome [8] | outcome [9] | outcome [10] | outcome [11] | outcome [12] | outcome [14] | outcome [15] | outcome [16]

CNc1nc(SCc2ccccc2Cl)nc2c1CCCC2
inactive: outcome [1] | outcome [2] | outcome [3] | outcome [4] | outcome [6] | outcome [7] | outcome [8] | outcome [9] | outcome [10] | outcome [11] | outcome [12] | outcome [14] | outcome [15] | outcome [16]
active: inhibition [5] 90% | inhibition [13] 13.9%

COc1ccc(CNC(=O)CN(C)Cc2ccccc2F)cc1OC
active: inhibition [5] 86% | inhibition [13] 34.9%
inactive: outcome [1] | outcome [2] | outcome [3] | outcome [4] | outcome [6] | outcome [7] | outcome [8] | outcome [9] | outcome [10] | outcome [11] | outcome [12] | outcome [14] | outcome [15] | outcome [16]

CC(OCC(O)CN(C)CCOc1ccccc1)c1ccc(Cl)cc1 (stereo not given)
active: inhibition [5] 94% | inhibition [6] 44% | inhibition [13] 22.2%
inactive: outcome [1] | outcome [2] | outcome [3] | outcome [4] | outcome [7] | outcome [8] | outcome [9] | outcome [10] | outcome [11] | outcome [12] | outcome [14] | outcome [15] | outcome [16]
